15 compounds from PubChem BioAssay (NCI) can be followed below.

This is part of a sample that, as a whole, favours compounds with a hit. Of some 79,000 tested, about 15% had one in any assay. A number with no mark means an inactive call. Calls of active or inactive are those of the source. No stated cut-off is given here; in the data, active means growth inhibition above about 70%; inactive means the rest.

The experiment can be described thus: NCI Yeast Anticancer Drug Screen. Data for the cln2 rad14 strain (AID 165).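 Further: 0% = growth equal to vehicle treated cultures.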 As to conditions: S. cerevisiae cln2 rad14 strain, at 50.0 µM, hits give high values. The gist of the method:
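Yeast carrying cln2 and rad14 alterations (cell cycle control and DNA damage repair) were exposed to compounds. Growth inhibition was measured against vehicle-treated controls.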
Take `O=C1OC(=O)c2ccc(SCC(O)CCl)c3cccc1c23` (stereo not given): the growth inhibition is 95.8% (active).

Take `O=C(O)C1C(C2c3ccc(O)cc3Oc3cc(O)ccc32)C2(Cl)C(Cl)=C(Cl)C1(Cl)C2(Cl)Cl` (stereo not given): the growth inhibition was 69.2%.

With `COc1ccccc1C(=O)C(CN(C)C)CN(C)C`, the growth inhibition is 15.3%.

Regarding `C/C(=N\NC(=O)C[N+](C)(C)C)c1sc(-c2cccnc2)nc1C`, the growth inhibition is 20.9%.

For `CCOC(C#CC(=O)C(C)C)OCC`, the growth inhibition was 2.25%.

Regarding `O=C1c2cc([N+](=O)[O-])cc3cc([N+](=O)[O-])cc(c23)C(=O)N1CCNCCNCCNCCN1C(=O)c2cc([N+](=O)[O-])cc3cc([N+](=O)[O-])cc(c23)C1=O`, the growth inhibition was 90.8% (active).

`COc1ccc(C2C(=O)C(Cl)N2Nc2nc(C)cc(=O)[nH]2)cc1OC` (stereo not given): the growth inhibition was -2.3%.

Take `NC1=NN(c2ccccc2)C(=O)/C1=C\n1c(=S)[nH]c2ccccc21`: the growth inhibition was -16.3%.

On to `O=C(OCCc1ccccc1)C(O)c1ccccc1` (stereo not given), for which the growth inhibition was 10.7%.

For `COC(=O)/C=C(\C(=O)OC)C(C(=O)c1ccccc1)=P(c1ccccc1)(c1ccccc1)c1ccccc1`, the growth inhibition was -26.5%.

Take `COc1ccc2c(N=[N+]=[N-])cc(C)nc2c1`: the growth inhibition is -57.5%.

As for `CC(C)N(C(=O)C1C2CCC(CC2)C1C(=O)N(C(C)C)C(C)C)C(C)C` (stereo not given), the growth inhibition is -0.9%.

Consider `CC(C)(C)OC(=O)c1c2ccccc2cc2ccccc12`, for which the growth inhibition is 14.2%.

As for `C=CCNC(=S)Nc1ccc(OC(=O)NC(C)(C)C)cc1`, the growth inhibition was -16.8%.

For the compound `COC(=O)CNC(=O)C(Cc1ccccc1)NC(=O)OCc1ccccc1` (stereo not given), the growth inhibition is 1.9%.
